hDAT+cocaine = changed human dopamine transporter uptake under cocaine IC80. Q01959. LLC-PK1 hDAT cells, [14C]-dopamine uptake with cocaine IC80; actives deviate in either direction. B-score at 10 µM. 110,000 tested, 1.3% active;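 active = Z score or B-score, a plate-position-corrected score, falls beyond the plate's 99.7% confidence bounds, in either direction; inactive = both scores lie inside the 99.7% bounds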;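 also: scored against the spread of the other compound wells on the same plate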
CYP2C9 activ = CYP2C9 (human) activation | activation factor at 5 µM | recombinant CYP2C9, luciferin-H conversion, luminescence; stronger effect = higher value; factor 1 = untreated enzyme, 0 = blocked | 96,000 tested, 1.4% active | P11712;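 active = activation factor of 2 or more for CYP2C9 at a 5 µM dose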;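 also: 0 = sulfaphenazole-blocked wells and 1 = vehicle-only wells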
Target sequence (P11712 whole entry, looked up): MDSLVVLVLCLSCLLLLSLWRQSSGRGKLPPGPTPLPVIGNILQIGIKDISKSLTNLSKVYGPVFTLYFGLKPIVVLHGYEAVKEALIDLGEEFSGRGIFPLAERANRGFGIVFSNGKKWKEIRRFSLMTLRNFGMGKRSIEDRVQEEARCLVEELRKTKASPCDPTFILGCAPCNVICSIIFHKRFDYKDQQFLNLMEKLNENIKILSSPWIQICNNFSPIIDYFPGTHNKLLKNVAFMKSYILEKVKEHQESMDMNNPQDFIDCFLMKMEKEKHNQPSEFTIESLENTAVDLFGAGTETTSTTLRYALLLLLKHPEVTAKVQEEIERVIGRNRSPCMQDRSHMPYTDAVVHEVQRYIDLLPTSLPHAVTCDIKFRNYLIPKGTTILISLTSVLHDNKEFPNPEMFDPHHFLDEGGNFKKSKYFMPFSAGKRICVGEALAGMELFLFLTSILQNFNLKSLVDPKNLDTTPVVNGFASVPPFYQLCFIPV
CYP2C9 inhib = blocks human cytochrome P450 2C9; AID 777; P11712; inhibition, % at 5 µM; CYP2C9 Supersomes, luciferin-H conversion, luminescence; 96,000 tested, 20% active;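 active = blocking of liver enzyme CYP2C9 beyond about 50% at 5 µM, limit read from the data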
D1 mod = allosteric modulators of human D1 dopamine receptor | P21728 | AID 641 | 58,000 tested, 5.9% active | B-score at 10 µM | HEK293 D1, CRE-luciferase, dopamine EC30 potentiation; actives deviate in either direction;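 active = luminescence count or its row- and column-corrected plate score outside the 99.7% band of the plate's sample wells, on either side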
CYP2C19 act = cytochrome P450 2C19 (human) activation | activation factor at 5 µM | recombinant CYP2C19, luciferin-H EGE luminescence; stronger effect = higher value; 0 = fully inhibited enzyme, 1 = untreated enzyme | P33261 | 96,000 tested, under 10 active | AID 1025;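 active = activation factor of at least 2 at 5 µM in the primary screen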;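 also: 0 = wells with 2.5 mM tranylcypromine and 1 = vehicle-only wells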
CYP2C19 inh = human CYP2C19 inhibition; inhibition, % at 5 µM; AID 778; 96,000 tested, 21% active; CYP2C19 Supersomes, luciferin-H EGE luminescence, 30 min;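 active = CYP2C19 inhibition above a set limit at 5 µM in the primary screen, cut at about 50% in these data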;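 also: plate controls were negative control wells for no effect and 2.5 mM tranylcypromine positive control for full effect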
An asterisk follows results filed as active. Most compounds without a hit are left out; they make up all but 28% or so of the library.

`O=S(=O)(/N=S1/CC=CCN1S(=O)(=O)c1ccccc1)c1ccccc1` (configuration not stated) gave hDAT+cocaine -1.3, CYP2C9 activ 0.4, CYP2C9 inhib 55*, D1 mod 0.061, CYP2C19 act 1 and CYP2C19 inh 2.
For CCOC(=O)C1CCN(c2c(NCc3ccc(C(=O)NC4CCCC4)cc3)c(=O)c2=O)CC1 the results were hDAT+cocaine -1.9, CYP2C9 activ 0.4, CYP2C9 inhib 61*, CYP2C19 act 0.9 and CYP2C19 inh 7.
`O=C(O)C1CC(=O)N(Cc2cccs2)C1` (configuration not stated) gave hDAT+cocaine -0.46, CYP2C9 activ 1.2, CYP2C9 inhib -17, CYP2C19 act 1.2 and CYP2C19 inh -23.
Screening CCc1ccc(NC(=O)CCS(=O)(=O)c2cccc3nsnc23)cc1 returned hDAT+cocaine 0.72, CYP2C9 activ 0.2, CYP2C9 inhib 85*, CYP2C19 act 0.1 and CYP2C19 inh 87*.
Screening CCCOC(=O)c1ccc(OCC(O)Cn2c(C)nc3ccccc32)cc1 (configuration not stated) returned hDAT+cocaine -0.15, CYP2C9 activ 0.5, CYP2C9 inhib 48, D1 mod -3.2*, CYP2C19 act 0.8 and CYP2C19 inh 22.
O=C(Nc1nnc(CCS(=O)(=O)c2ccc(Br)cc2)s1)c1ccc([N+](=O)[O-])cc1 was read as hDAT+cocaine -0.19, CYP2C9 activ 1.1, CYP2C9 inhib -11, CYP2C19 act 1.1 and CYP2C19 inh -8.
`COc1cc(OC)c(C(=O)Nc2cccc(C(C)=O)c2)cc1OC` gave hDAT+cocaine 0.68, CYP2C9 activ 0.4, CYP2C9 inhib 59*, CYP2C19 act 0.7 and CYP2C19 inh 33.
`CS(=O)(=O)N(CC(=O)Nc1cc(Cl)ccc1Cl)c1ccccc1` gave hDAT+cocaine -0.6, CYP2C9 activ 0.4, CYP2C9 inhib 65*, CYP2C19 act 0.6 and CYP2C19 inh 36.
Screening Clc1ccc(-c2cc(COc3ccc4ccccc4c3)no2)cc1 returned CYP2C9 activ 0.9, CYP2C9 inhib 12, CYP2C19 act 0.8 and CYP2C19 inh 22.
Screening CN1Cc2c(N3CCOCC3)nc(SCc3ccccc3)c(C#N)c2CC1(C)C returned hDAT+cocaine 1.4, CYP2C9 activ 0.1, CYP2C9 inhib 91*, CYP2C19 act 0.6 and CYP2C19 inh 41.
CCC(Oc1ccccc1)C(=O)Nc1nnc(C(F)(F)F)s1 (configuration not stated) was read as hDAT+cocaine -0.096, CYP2C9 activ 0, CYP2C9 inhib 97*, D1 mod -0.68, CYP2C19 act 0.8 and CYP2C19 inh 16.
For O=C(OC1CCS(=O)(=O)c2sccc21)c1ccccc1 (configuration not stated) the results were hDAT+cocaine -0.059, CYP2C9 activ 0.7, CYP2C9 inhib 35, CYP2C19 act 0.4 and CYP2C19 inh 56*.
`O=C(CSc1nc(-c2ccco2)cc(C(F)(F)F)n1)NCC1CCCO1` (configuration not stated) gave hDAT+cocaine -0.85, CYP2C9 activ 0.8, CYP2C9 inhib 24, D1 mod 0.77, CYP2C19 act 0.3 and CYP2C19 inh 71*.
CCc1ccc(NC(=O)CSc2nnc(COc3ccc4c(c3)CCCC4)o2)cc1 was read as hDAT+cocaine -0.15, CYP2C9 activ 0.6, CYP2C9 inhib 40, CYP2C19 act 0.8 and CYP2C19 inh 25.
`O=C(c1ccco1)N1CCN(C(=O)c2cc(-c3ccccn3)nc3ccccc23)CC1` gave hDAT+cocaine -1.2, CYP2C9 activ 1, CYP2C9 inhib 4, D1 mod 0.67, CYP2C19 act 1 and CYP2C19 inh 1.
For Cc1ccc(S(=O)(=O)NC(=O)c2cc(C)n(-c3cc(S(=O)(=O)N4CCOCC4)ccc3N3CCCC3)c2C)cc1 the results were hDAT+cocaine 0.0099, CYP2C9 activ 0.7, CYP2C9 inhib 28, CYP2C19 act 1.1 and CYP2C19 inh -7.
Cc1ccc(-n2c(C)cc(C(=O)CSc3nnnn3C)c2C)cc1 was read as hDAT+cocaine 0.99, CYP2C9 activ 0.4, CYP2C9 inhib 61*, CYP2C19 act 0.5 and CYP2C19 inh 53*.
CCc1nnc(SCCSc2nnc(CC)n2N)n1N was read as hDAT+cocaine -0.3, CYP2C9 activ 0.9, CYP2C9 inhib 8, CYP2C19 act 0.9 and CYP2C19 inh 8.
`COc1ccc(-n2c(N)c(Br)c(=O)[nH]c2=O)cc1` gave hDAT+cocaine 0.14, CYP2C9 activ 1, CYP2C9 inhib 4, CYP2C19 act 1 and CYP2C19 inh -3.
O=C1c2ccccc2C(Nc2ccccc2)N1c1cccnc1 (configuration not stated) was read as hDAT+cocaine -0.5, CYP2C9 activ 0.9, CYP2C9 inhib 14, CYP2C19 act 0.3 and CYP2C19 inh 70*.
For CCOC(=O)N1CCN(C(=O)c2c(O)c3cccc4c3n(c2=O)CC4)CC1 the results were hDAT+cocaine -0.01, CYP2C9 activ 1, CYP2C9 inhib -4, D1 mod 0.92, CYP2C19 act 1 and CYP2C19 inh 0.
For O=C(Nc1nc(-c2cccs2)cs1)c1cccc(S(=O)(=O)N2CCCCCC2)c1 the results were hDAT+cocaine -0.93, CYP2C9 activ 0.1, CYP2C9 inhib 94*, D1 mod -0.065, CYP2C19 act 0.3 and CYP2C19 inh 72*.
Cc1ccc(-c2nn(CC(=O)O)c(=O)c3ccccc23)cc1 was read as hDAT+cocaine -1.2 and D1 mod -0.035.
For O=C(CSCc1cnn(-c2ccccc2)c1-n1cccc1)NCc1cccs1 the results were hDAT+cocaine 0.18, CYP2C9 activ 0.2, CYP2C9 inhib 81*, CYP2C19 act 0.5 and CYP2C19 inh 53*.
COc1cc(CN(C)Cc2ccccc2)cc(OC)c1O was read as hDAT+cocaine -0.31, CYP2C9 activ 0.7, CYP2C9 inhib 28, CYP2C19 act 0.3 and CYP2C19 inh 65*.
c1ccc(CSc2nnc(-c3cccs3)o2)cc1 was read as hDAT+cocaine 0.00027, CYP2C9 activ 0.7, CYP2C9 inhib 28, D1 mod 0.027, CYP2C19 act 0.6 and CYP2C19 inh 39.
CCOC(=O)C1CCCN(C(=O)Cc2c(F)cccc2Cl)C1 (configuration not stated) was read as hDAT+cocaine -1.1, CYP2C9 activ 0.6, CYP2C9 inhib 43, D1 mod -0.53, CYP2C19 act 0.3 and CYP2C19 inh 67*.
`O=C(c1cnsn1)N1CCN(c2ccccc2)CC1` gave hDAT+cocaine 0.91, CYP2C9 activ 0.9, CYP2C9 inhib 14, D1 mod -0.41, CYP2C19 act 0.7 and CYP2C19 inh 32.
Screening C#CCCOC(=O)N1C2=NC(C(=O)OC)=C(C(=O)OC)[C@@H]3N(C)c4ccccc4[C@]23C[C@H]1CO returned hDAT+cocaine 0.17.
`O=C(c1ccc(C(=O)N2CCN(c3ccccc3F)CC2)nc1)N1CCN(c2ccccc2F)CC1` gave D1 mod -0.047.
Screening CCC(C)C(=O)Nc1nc2c(s1)C(=O)CC(C)(C)C2 (configuration not stated) returned hDAT+cocaine 0.3, CYP2C9 activ 0.9, CYP2C9 inhib 8, D1 mod 0.6, CYP2C19 act 1 and CYP2C19 inh -2.

Screens from PubChem.
